The structures appear in SMILES notation. The panel holds about 83,000 compounds, 20% with a hit somewhere; the sample as a whole holds those more often.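 A percent growth of 40 corresponds to 60% growth inhibition; 0 means no net growth; -100 means all cells died. Active threshold: below 10.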 Values without a mark were called inactive. Activity calls are given as the source filed them.

Test systems include SR leukemia; OVCAR-8 ovarian; OVCAR-5 ovarian; OVCAR-4 ovarian; SK-OV-3 ovarian; IGROV1 ovarian; OVCAR-3 ovarian; HS 578T breast; NCI/ADR-RES ovarian; T-47D breast; BT-549 breast; MDA-MB-435 melanoma; HCT-116 colon; HCC-2998 colon; KM12 colon; SW-620 colon; MCF7 breast; RPMI-8226 leukemia.
What all share (experiment): NCI-60 one-dose screen, 48 h (100 = growth as untreated, 0 = no growth, -100 = all killed)
Holding throughout (conditions): 10 µM unless noted

On to `COc1ccc(Cn2cc3c(c2-c2cc(OC)c(OC)c(OC)c2)CCc2c(CN4CCCC4)noc2-3)cc1`, for which the growth in the assay on SR leukemia was 29%; with OVCAR-8 ovarian, 42.5%; in the assay on OVCAR-5 ovarian, 27.9%; with OVCAR-4 ovarian, 55.2%; with SK-OV-3 ovarian, 41%; with IGROV1 ovarian it was 29.9%. Moreover, the growth with OVCAR-3 ovarian is -16% (active); with HS 578T breast it was 10.3%; in the assay on NCI/ADR-RES ovarian, 9.19% (active); in the assay with T-47D breast, 42.9%; with BT-549 breast, 76%; in the assay on MDA-MB-435 melanoma, -39.2% (active). Besides, the values for the growth in the assay with HCT-116 colon, in the assay on HCC-2998 colon and in the assay with KM12 colon were 18%, 24.9% and 14.9%, respectively.

`CCOC(=O)c1c(N)c(C#N)cn1-c1cc(OC)c(OC)c(OC)c1`: the growth in the assay with SR leukemia was 105%; with OVCAR-8 ovarian it was 102%; in the assay with OVCAR-5 ovarian it was 96%; in the assay with SK-OV-3 ovarian, 135%; in the assay on IGROV1 ovarian, 105%; in the assay with OVCAR-3 ovarian, 119%. In addition, the growth in the assay on HS 578T breast was 99.5%; in the assay on NCI/ADR-RES ovarian, 110%; in the assay on T-47D breast, 112%; with BT-549 breast, 107%; in the assay with MDA-MB-435 melanoma, 103%; in the assay with SW-620 colon, 98.8%. Also, the growth is 91.1% in the assay with MCF7 breast, 113% in the assay on HCT-116 colon, 115% with HCC-2998 colon and 108% in the assay on KM12 colon.

With `Cc1ccc(-c2nnc(SCc3ccc(O)c4ncccc34)n2-c2ccccc2)cc1`, the growth in the assay with SR leukemia was 12.1%; with OVCAR-5 ovarian, 37.5%; in the assay with OVCAR-4 ovarian it was 13.8%; with SK-OV-3 ovarian it was 5.69% (active); with IGROV1 ovarian, 8.07% (active); in the assay with OVCAR-3 ovarian, 16.2%. Besides, the growth in the assay with HS 578T breast is -3.23% (active); in the assay with NCI/ADR-RES ovarian, 2.09% (active); in the assay with T-47D breast it was 5.79% (active); in the assay on BT-549 breast, 18.4%; in the assay on MDA-MB-435 melanoma, 9.9% (active); with SW-620 colon, 12.9%. In addition, the growth with MCF7 breast was 4.47% (active); in the assay with HCT-116 colon, 6.12% (active); in the assay on HCC-2998 colon, 22.3%; with KM12 colon, 2.4% (active).

Consider `CCCn1cnc2c(c1=N)C(c1ccc(F)cc1)c1sc3c(C)cccc3c1O2` (stereo not drawn), for which the growth was 8.4% (active) in the assay with SR leukemia; 40.2% with OVCAR-8 ovarian; 42.4% in the assay on OVCAR-5 ovarian; 35.8% in the assay on OVCAR-4 ovarian; 41.1% in the assay on SK-OV-3 ovarian; 25.2% in the assay with IGROV1 ovarian. For the same compound, the growth in the assay on OVCAR-3 ovarian is -12.6% (active); in the assay with HS 578T breast, 13.7%; in the assay with NCI/ADR-RES ovarian, -11.8% (active); with T-47D breast, 38.3%; in the assay on MDA-MB-435 melanoma, -58% (active); in the assay on SW-620 colon, 16.4%. Moreover, the growth in the assay with MCF7 breast is 18.4%; in the assay with HCT-116 colon, 16.7%; in the assay with HCC-2998 colon it was 57.3%; in the assay with KM12 colon, 24.9%.

Turning to `Clc1ccc(N/N=c2/oc3ccccc3cc2-c2cc3ccccc3[nH]2)cc1`, the growth in the assay with SR leukemia is 90.8%; with OVCAR-8 ovarian, 62.3%; with OVCAR-5 ovarian it was 83.4%; with OVCAR-4 ovarian, 69.5%; in the assay on SK-OV-3 ovarian it was 89.6%; with IGROV1 ovarian, 57.2%. Moreover, the growth was 47.7% in the assay on OVCAR-3 ovarian; 103% in the assay with HS 578T breast; 78.5% in the assay with NCI/ADR-RES ovarian; 40.4% in the assay with T-47D breast; 80.3% in the assay with BT-549 breast; -71.4% (active) in the assay on MDA-MB-435 melanoma. Also, the growth in the assay on SW-620 colon was 78.7%; in the assay with MCF7 breast it was 53.3%; in the assay with HCT-116 colon, 66.9%; in the assay on HCC-2998 colon it was 95.6%; in the assay with KM12 colon, 58.1%.

As to `Cc1cc(-c2ccc(Cl)cc2)n(Cc2nnc(SCC(=O)Nc3ccc(S(N)(=O)=O)cc3)n2C2CCCCC2)n1`, the growth in the assay with RPMI-8226 leukemia is 102%; in the assay on OVCAR-8 ovarian it was 99.2%; in the assay on OVCAR-5 ovarian, 107%; with OVCAR-4 ovarian, 109%; in the assay with SK-OV-3 ovarian, 106%; in the assay with IGROV1 ovarian, 104%. Moreover, the growth was 100% in the assay on HS 578T breast; 106% in the assay on NCI/ADR-RES ovarian; 108% with T-47D breast; 124% in the assay on BT-549 breast; 109% in the assay with MDA-MB-435 melanoma; 107% with SW-620 colon. For the same compound, the growth was 91% in the assay with MCF7 breast, 107% in the assay with HCT-116 colon, 110% with HCC-2998 colon and 108% in the assay on KM12 colon.

For the compound `Nc1ncc(-c2ccc(NS(=O)(=O)c3ccc(Cl)c(Cl)c3)cc2)[nH]1`, the growth with SR leukemia was 76.6%; in the assay with OVCAR-8 ovarian, 92.9%; with OVCAR-5 ovarian it was 90.4%; with OVCAR-4 ovarian, 93.9%; in the assay on SK-OV-3 ovarian it was 94.5%; in the assay on IGROV1 ovarian, 88.8%. Besides, the growth in the assay with HS 578T breast is 79.5%; in the assay on NCI/ADR-RES ovarian, 98.3%; with T-47D breast, 76.7%; in the assay with BT-549 breast it was 69.9%; in the assay on MDA-MB-435 melanoma, 96.4%; in the assay on SW-620 colon, 91.3%. Also, the growth in the assay on MCF7 breast is 75%; in the assay with HCT-116 colon, 99.3%; with HCC-2998 colon, 91.2%; in the assay with KM12 colon it was 89.6%.

Regarding `O=C(Nc1ccc2c(ccn2Cc2ccccn2)c1)c1ccnnc1`, the growth was 101% in the assay with SR leukemia; 104% with OVCAR-8 ovarian; 95% in the assay on OVCAR-5 ovarian; 68.3% in the assay on OVCAR-4 ovarian; 105% in the assay with SK-OV-3 ovarian; 80.3% in the assay on IGROV1 ovarian. Besides, the growth in the assay with OVCAR-3 ovarian was 106%; in the assay on HS 578T breast it was 102%; in the assay with NCI/ADR-RES ovarian it was 114%; in the assay on T-47D breast it was 97.9%; in the assay on MDA-MB-435 melanoma, 98.3%; in the assay with SW-620 colon it was 101%. Further, the growth is 102% in the assay on MCF7 breast, 93.2% in the assay with HCT-116 colon, 120% in the assay with HCC-2998 colon and 99.4% in the assay on KM12 colon.

Consider `Clc1nc2ccccc2nc1-c1nnc(C2CCCCC2)o1`, for which the growth with RPMI-8226 leukemia was 95.4%; with OVCAR-8 ovarian, 101%; in the assay with OVCAR-5 ovarian, 107%; in the assay with OVCAR-4 ovarian, 98%; in the assay on SK-OV-3 ovarian, 102%; in the assay on IGROV1 ovarian it was 101%. Moreover, the growth was 92.8% with HS 578T breast; 107% with NCI/ADR-RES ovarian; 86% with T-47D breast; 138% in the assay on BT-549 breast; 99.1% with MDA-MB-435 melanoma; 97.2% in the assay with SW-620 colon. Further, the growth is 101% in the assay with HCT-116 colon, 104% in the assay on HCC-2998 colon and 94.1% in the assay on KM12 colon.

Values taken from PubChem BioAssay (NCI).
